Consider 59 compounds from PubChem BioAssay AID624483 (NMMLSC, 2012).

The whole screen tested about 360,000 compounds, of which about 11,000 (3.1%) were called active. About 2% were inconclusive and are not listed. No stated cut-off is given here; in the data, active means fluorescence intensity above about 16000; inconclusive means no clear call, values can overlap the other calls; inactive means below that. The full list was thinned out, with actives kept by preference.

The nature of this experiment: counter-screen for toxin protease inhibitors: compound fluorescence, primary screen, artefact control for toxin protease inhibitor project, biochemical, multiplex microsphere, HTS (AID 624483). To be noted: compound autofluorescence counterscreen, microsphere flow cytometry; active compounds read high.
As for `c1ccc(Cc2c(-c3ccco3)nc3c4ccccc4ccn23)cc1`, the fluorescence intensity is 4810 (inactive).
As for `NS(=O)(=O)c1ccc(NC2=CC(c3ccc(F)cc3)N(c3ccc(S(N)(=O)=O)cc3)C2=O)cc1` (centres undefined), the fluorescence intensity is 4340 (inactive).
As to `COc1ccc(-c2nc(SCC(=O)N3CCCC3)n[nH]2)cc1`, the fluorescence intensity was 5340 (inactive).
With `CCOC(=O)N1CCN(C(=O)C[C@@H]2C[C@@]3(C(=O)OC)CCCCC=C3N(CCC3=CCCCC3)C2=O)CC1`, the fluorescence intensity is 5780 (inactive).
For `CCCCOc1ccc(CSC(=N)N)cc1[N+](=O)[O-]`, the fluorescence intensity is 2600 (inactive).
Then `CC(C)CC1C(=O)N(Cc2cn(Cc3ccco3)nn2)CCS(=O)(=O)N1Cc1ccc(-c2ccc(Cl)c(Cl)c2)cc1` (centres undefined), with 3840 (inactive).
With `O=C(NCCc1ccccn1)c1ccc(COc2ccccc2)o1`, the fluorescence intensity is 19400 (active).
Take `Cc1oc(-c2cccc(Cl)c2)[n+]([O-])c1C`: the fluorescence intensity was 3960 (inactive).
For the compound `OCCNCCCCOc1ccccc1F`, the fluorescence intensity was 23000 (active).
Turning to `COc1cccc(NC(=O)CSc2nnc(C3CCCCC3)n2N)c1`, the fluorescence intensity is 7460 (inactive).
In the case of `Cc1cc(C)cc(Oc2nc3c(C)cccn3c(=O)c2/C=C(\C#N)C(=O)NC2CCS(=O)(=O)C2)c1` (centres undefined), the fluorescence intensity was 2120 (inactive).
For the compound `CCc1nc2ccc(C(=O)NCCNC(C)=O)cn2c1N(CC)Cc1cccc(Br)c1`, the fluorescence intensity was 3860 (inactive).
The same measure for `Cc1cc2nc(-c3ccc(F)cc3)c(Cc3ccsc3)n2c(C)c1Br`: 4760 (inactive); for `CSc1ccccc1C(=O)NCc1ccccc1`: 3280 (inactive).
Then `Clc1ccc(-c2cccc3nccn23)cc1`, with 3770 (inactive); and `O=C(O)CCC(=O)N(Cc1ccco1)c1nc(-c2ccccc2)cs1`, with 22500 (active); and `CC(C)(C)C(=O)c1c(N)[nH]c(C(=O)c2ccccc2)c1-c1ccc(F)cc1`, with 4830 (inactive).
Turning to `Cc1sc(NC(=O)c2ccc3ncsc3c2)c(C(N)=O)c1C`, the fluorescence intensity is 5240 (inactive).
For the compound `CC1(C(=O)O)CCN1C(=O)/C=C/c1ccccc1` (centres undefined), the fluorescence intensity is 3910 (inactive).
Consider `Cc1ccc(S(=O)(=O)NC2CCCCCC2)cc1`, for which the fluorescence intensity was 3430 (inactive).
For the compound `Cc1onc(-c2c(Cl)cccc2Cl)c1C(=O)c1c[nH]c(C(=O)NC2CC2)c1`, the fluorescence intensity is 23200 (active).
As for `CCN(CC)c1ncnc2c1ncn2[C@H]1CN(Cc2cccs2)C[C@@H](CO)O1`, the fluorescence intensity is 3720 (inactive).
On to `CC(O)C(NS(=O)(=O)c1ccc(Cl)cc1)C(=O)OCc1cc([N+](=O)[O-])cc2c1OCOC2` (centres undefined), for which the fluorescence intensity is 3270 (inactive).
Then `CC(=O)N1C[C@@H](CO)[C@@H](N(C)C(=O)c2ccco2)C[C@H]1c1ccccc1`, with 6130 (inactive).
Take `O=C(NCCCn1ccnc1)c1cc(-c2ccccc2)on1`: the fluorescence intensity was 3190 (inactive).
Take `CN(C)/C=C/C(=O)c1ccccc1F`: the fluorescence intensity was 4920 (inactive).
Turning to `COCCn1c(SCC(=O)c2[nH]c(C)c(C(C)=O)c2C)nc2ccccc2c1=O`, the fluorescence intensity is 3120 (inactive).
Consider `Cc1nc(Nc2ccc(S(=O)(=O)N3CCCC3)cc2)c2nnn(Cc3ccccc3)c2n1`, for which the fluorescence intensity was 2010 (inactive).
Then `CCCCn1nc(C(=O)Nc2cccc(C(=O)NC3CC3)c2)c2ccccc2c1=O`, with 3390 (inactive); and `O=C(NCc1cccs1)c1ccc(Br)o1`, with 2540 (inactive).
For the compound `COc1ccc(-c2cc3c(c4c2ccn4C)C2CCC3C2)cn1` (centres undefined), the fluorescence intensity was 2710 (inactive).
On to `O=c1[nH]c(CN2CCOCC2)nc2scc(-c3ccccc3)c12`, for which the fluorescence intensity was 4340 (inactive).
Then `CC1(C(=O)NCc2ccc3c(c2)OCO3)CCN1C(=O)Cc1cccc2ccccc12` (centres undefined), with 2930 (inactive); and `CCOC(=O)Cc1csc(SCC(=O)NC(C)C23CC4CC(CC(C4)C2)C3)n1` (centres undefined), with 9570 (inactive).
`COc1ccccc1C1C(C(N)=O)=C(C)Nc2nc(CCCO)nn21` (centres undefined): the fluorescence intensity was 3450 (inactive).
Then `CCCc1cc(=O)[nH]c(SCC(=O)Nc2ccc(C(=O)Nc3ccccc3OC)cc2)n1`, with 3560 (inactive).
In the case of `Cc1ccc(S(=O)(=O)C(C#N)c2nc3ccccc3nc2N2CCCC2)cc1C` (centres undefined), the fluorescence intensity is 19400 (active).
In the case of `COc1cccc(-c2ccc3c(c2)N(Cc2ccccc2OC)C(=O)C(C)S3)c1` (centres undefined), the fluorescence intensity was 4210 (inactive).
With `CC(=O)Nc1cccc(-c2ccnc3c2CC(C)(C(=O)NCc2ccco2)O3)c1` (centres undefined), the fluorescence intensity was 3800 (inactive).
Then `COC(=O)c1cc(OC)c(OC)cc1NC(=O)C1CCCO1` (centres undefined), with 18500 (active).
Regarding `O=C1c2ccccc2-c2ncnc3c(N4CCOCC4)cc(N4CCOCC4)c1c23`, the fluorescence intensity was 4380 (inactive).
As to `COc1ccc(C(=O)C(C)OC(=O)c2cccc(S(=O)(=O)Nc3c(C)n(C)n(-c4ccccc4)c3=O)c2)cc1` (centres undefined), the fluorescence intensity was 3490 (inactive).
As for `C[C@H]([C@@H](O)[C@@H](O)[C@@H](C)C(C)(C)C)[C@H]1CC[C@H]2C3CC[C@H]4C[C@H](OS(=O)(=O)O)[C@@H](OS(=O)(=O)O)C[C@]4(C)[C@H]3CC[C@]12C` (some centres undefined), the fluorescence intensity is 4680 (inactive).
Consider `Cc1noc(C)c1COc1cccc(C(=O)Nc2cccnc2)c1`, for which the fluorescence intensity was 4200 (inactive).
The same measure for `N#Cc1c(/N=C/N2CCCC2)oc(-c2ccccc2)c1-c1ccccc1`: 3080 (inactive); for `CCn1c(CNC(=O)c2cc(OC)c(OC)c(OC)c2)cc2cc(C)ccc21`: 3780 (inactive); for `Cc1cc2nc(-c3ccco3)c(Cc3cccc(F)c3)n2c(C)c1Br`: 5860 (inactive).
As to `CCOC(=O)C1CCCN(C(=O)c2ccc(C)c(F)c2)CC1` (centres undefined), the fluorescence intensity was 3730 (inactive).
On to `CC1=C(C(=O)N(C)C)CC(CC(=O)NCCN2CCOCC2)C(=O)N1Cc1ccccc1` (centres undefined), for which the fluorescence intensity was 3750 (inactive).
Then `Cc1nc(SCC(=O)N2CCc3ccccc3C2)c2c(C)c(C)sc2n1`, with 5870 (inactive); and `COc1ccc(CCNC(=O)c2ccc3c(c2)NC(=O)C(N2CCOCC2)S3)cc1OC` (centres undefined), with 3710 (inactive); and `Cc1ccccc1Cn1c(C)c(C(=O)NCc2cccc(C(F)(F)F)c2)sc1=O`, with 5450 (inactive).
In the case of `O=C(CSc1nnc(-c2ccncc2)n1-c1ccc(Cl)cc1)Nc1ccc(C(=O)O)cc1`, the fluorescence intensity is 3940 (inactive).
Then `COc1ccc(OCCNS(=O)(=O)Cc2ccccc2)cc1`, with 2820 (inactive).
Consider `Nc1ncnc2c1ncn2[C@@H]1O[C@H](C(=O)N2CCCN(Cc3ccccc3F)CC2)[C@@H](O)[C@H]1O`, for which the fluorescence intensity was 5460 (inactive).
For the compound `COc1ccc(S(=O)(=O)Nc2cc(C)on2)cc1NC(C)=O`, the fluorescence intensity is 4100 (inactive).
The same measure for `O=C(Cc1coc2ccc3ccccc3c12)NCc1cccs1`: 1980 (inactive).
On to `COc1ccc(S(=O)(=O)N2CCC(C(=O)N3CCc4ccccc4C3)CC2)cc1OC`, for which the fluorescence intensity was 18500 (active).
For the compound `CSc1cccc(NC(=O)C2CCCN2S(=O)(=O)c2ccc3c(c2)CCC(=O)N3)c1` (centres undefined), the fluorescence intensity is 22100 (active).
